# Where “and” joins values, the source holds several entries; their conditions need not be identical. Equal entries are not always repeated. This is part of a sample that, as a whole, favours compounds with a hit. Of some 79,000 tested, about 15% had one in any assay. A number with no mark means an inactive call. Calls of active or inactive are those of the source. Cut-off read from the data, not from the text of the source: active = growth inhibition above about 70%; inactive = the rest.
# Test: NCI Yeast Anticancer Drug Screen. Data for the sgs1 mgt1 strain (AID 161);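 note: 0% = growth of cultures given vehicle only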
# Settings: S. cerevisiae sgs1 mgt1 strain, at 5.0 µM (retest, dose inferred, filed as 0.5), stronger effect = higher value
# Summary of the method: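 Growth of a repair-deficient yeast mutant was monitored after compound treatment and expressed as inhibition relative to vehicle-treated cultures.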
row,SMILES,growth inhibition
1,COc1cc(C(c2cc3c(cc2O)OCO3)N2CCN(C(c3cc(OC)c(OC)c(OC)c3)c3cc4c(cc3O)OCO4)CC2)cc(OC)c1OC (configuration not stated),-5%
2,Cc1cc(N)c(C)c2c1[nH]c1ccc(Br)cc12,-6%
3,O=C1/C(=C/c2ccc([N+](=O)[O-])cc2)CNC/C1=C\c1ccc([N+](=O)[O-])cc1,93% (active)
4,CN(NC(=O)CC(=O)NN(C)C(=S)c1ccccc1)C(=S)c1ccccc1,96% (active)
5,O=c1nc(N2CCCC2)nc(N2CCCC2)s1,-1%
6,CC(=O)SC1C(=O)N(C)C(SC(C)=O)C(=O)N1C (configuration not stated),0%
7,CCN(CC)CC(O)c1ccnc2c(O)cccc12 (configuration not stated),-2%
8,CC1=NN(c2ccccc2)C(=O)C1N=Nc1cc(Cl)cc(S(=O)(=O)O)c1O (configuration not stated),21%
9,O=C1C=CC(=O)N1c1cccc([N+](=O)[O-])c1,93% (active)
10,CC(=O)O/C=C1\c2ccccc2CCC1c1ccc2ccccc2c1 (configuration not stated),1%
11,CCOc1ccccc1NC1=C(Cl)C(=O)c2ccccc2C1=O,100% (active)
12,CC(O)c1c2ccccc2cc2ccccc12 (configuration not stated),1%
13,CCCCCCCCCCCCCCCCC#N,0%
14,CN(C)Cc1ccc2[nH]c3c(c2c1)CCCC3,2%
15,O=C(O)C1(Cc2ccc3c(c2)CCC3)Cc2cc3c(cc2C1)CCC3,-1%
16,O=C(c1ccc(O)c(Br)c1)c1cc(Br)ccc1O,73% (active)
17,Oc1cc(F)cc2cccnc12,99% (active)
18,C/C(=N\OC(=O)c1ccccc1)[N+](=O)[O-],-11%

# Same assay, conditions: S. cerevisiae sgs1 mgt1 strain, at 50.0 µM (retest, dose inferred, filed as 5.0), stronger effect = higher value
row,SMILES,growth inhibition
1,COc1cc(C(c2cc3c(cc2O)OCO3)N2CCN(C(c3cc(OC)c(OC)c(OC)c3)c3cc4c(cc3O)OCO4)CC2)cc(OC)c1OC (configuration not stated),88% (active)
2,Cc1cc(N)c(C)c2c1[nH]c1ccc(Br)cc12,98% (active)
3,O=C1/C(=C/c2ccc([N+](=O)[O-])cc2)CNC/C1=C\c1ccc([N+](=O)[O-])cc1,99% (active)
4,CN(NC(=O)CC(=O)NN(C)C(=S)c1ccccc1)C(=S)c1ccccc1,87% (active)
5,O=c1nc(N2CCCC2)nc(N2CCCC2)s1,-11%
6,CC(=O)SC1C(=O)N(C)C(SC(C)=O)C(=O)N1C (configuration not stated),55%
7,CCN(CC)CC(O)c1ccnc2c(O)cccc12 (configuration not stated),33%
8,CC1=NN(c2ccccc2)C(=O)C1N=Nc1cc(Cl)cc(S(=O)(=O)O)c1O (configuration not stated),52%
9,O=C1C=CC(=O)N1c1cccc([N+](=O)[O-])c1,99% (active)
10,CC(=O)O/C=C1\c2ccccc2CCC1c1ccc2ccccc2c1 (configuration not stated),11%
11,CCOc1ccccc1NC1=C(Cl)C(=O)c2ccccc2C1=O,98% (active)
12,CC(O)c1c2ccccc2cc2ccccc12 (configuration not stated),72% (active)
13,CCCCCCCCCCCCCCCCC#N,-4%
14,CN(C)Cc1ccc2[nH]c3c(c2c1)CCCC3,90% (active)
15,O=C(O)C1(Cc2ccc3c(c2)CCC3)Cc2cc3c(cc2C1)CCC3,-1%
16,O=C(c1ccc(O)c(Br)c1)c1cc(Br)ccc1O,98% (active)
17,Oc1cc(F)cc2cccnc12,99% (active)
18,C/C(=N\OC(=O)c1ccccc1)[N+](=O)[O-],99% (active)

# Same assay, conditions: S. cerevisiae sgs1 mgt1 strain, at 50.0 µM, stronger effect = higher value
row,SMILES,growth inhibition
1,COc1cc(C(c2cc3c(cc2O)OCO3)N2CCN(C(c3cc(OC)c(OC)c(OC)c3)c3cc4c(cc3O)OCO4)CC2)cc(OC)c1OC (configuration not stated),28.6%
2,Cc1cc(N)c(C)c2c1[nH]c1ccc(Br)cc12,77.2% (active)
3,CC(=O)OC1COC(SC(=N)N)C(OC(C)=O)C1OC(C)=O (configuration not stated),27.9% and 22.1% and 24.4%
4,NCC(=O)NC(CO)C(=O)O (configuration not stated),-12.2% and -2.65% and -3.75%
5,O=C1/C(=C/c2ccc([N+](=O)[O-])cc2)CNC/C1=C\c1ccc([N+](=O)[O-])cc1,85.5% (active)
6,OC(c1ccccc1)C(O)c1ccccc1 (configuration not stated),4.4% and 1.85% and 11.1%
7,CN(NC(=O)CC(=O)NN(C)C(=S)c1ccccc1)C(=S)c1ccccc1,91.7% (active)
8,O=c1nc(N2CCCC2)nc(N2CCCC2)s1,-9.25%
9,CC(=O)SC1C(=O)N(C)C(SC(C)=O)C(=O)N1C (configuration not stated),96.6% (active)
10,CCN(CC)CC(O)c1ccnc2c(O)cccc12 (configuration not stated),71.7% (active)
11,Nc1ccc(S(=O)(=O)O)c2ccccc12,-10.4% and -28.8% and 7.35%
12,CC1=NN(c2ccccc2)C(=O)C1N=Nc1cc(Cl)cc(S(=O)(=O)O)c1O (configuration not stated),55.7%
13,O=C1C=CC(=O)N1c1cccc([N+](=O)[O-])c1,99.5% (active)
14,CC(=O)O/C=C1\c2ccccc2CCC1c1ccc2ccccc2c1 (configuration not stated),0.3%
15,COC1OC2COC(c3ccccc3)OC2C(O)C1O (configuration not stated),-3.35% and 7.95% and 0.55%
16,CCOc1ccccc1NC1=C(Cl)C(=O)c2ccccc2C1=O,98% (active)
17,CC(O)c1c2ccccc2cc2ccccc12 (configuration not stated),37.6%
18,CCCCCCCCCCCCCCCCC#N,52.1%
19,CSc1ccccc1C(=O)O,-10.4% and -1.2% and 31.2%
20,Cc1ccc(S(=O)(=O)OCC(O)C(O)COS(=O)(=O)c2ccc(C)cc2)cc1 (configuration not stated),25.3% and -27.6% and -5.9%
21,CN(C)Cc1ccc2[nH]c3c(c2c1)CCCC3,43.7%
22,O=C(O)C1(Cc2ccc3c(c2)CCC3)Cc2cc3c(cc2C1)CCC3,77.8% (active)
23,O=C(c1ccc(O)c(Br)c1)c1cc(Br)ccc1O,97.8% (active)
24,Oc1cc(F)cc2cccnc12,94.1% (active)
25,OCC(O)C(O)C(O)C(O)CNCC(O)C(O)C(O)C(O)CO (configuration not stated),12.8% and 14.3% and -2.5%
26,C/C(=N\OC(=O)c1ccccc1)[N+](=O)[O-],72% (active)
